Holding throughout (assay): DAPPL (digital affinity profiling via proximity ligation, sequencing); 10 mM Tris-HCl pH 7.5, 50 mM NaCl, 1 mM DTT, 4% glycerol, room temperature, 30 min; GST-TFs on glutathione beads, 16-mer random dsDNA library, 0.1% formaldehyde crosslink after washing; high values mean tight binding
Conditions in all cases: protein: recombinant; tags: N-terminal GST; dsDNA, one strand shown

One assay deals with T1, FLI1 (Homo sapiens, UniProt Q01543 1-452).
T1 sequence: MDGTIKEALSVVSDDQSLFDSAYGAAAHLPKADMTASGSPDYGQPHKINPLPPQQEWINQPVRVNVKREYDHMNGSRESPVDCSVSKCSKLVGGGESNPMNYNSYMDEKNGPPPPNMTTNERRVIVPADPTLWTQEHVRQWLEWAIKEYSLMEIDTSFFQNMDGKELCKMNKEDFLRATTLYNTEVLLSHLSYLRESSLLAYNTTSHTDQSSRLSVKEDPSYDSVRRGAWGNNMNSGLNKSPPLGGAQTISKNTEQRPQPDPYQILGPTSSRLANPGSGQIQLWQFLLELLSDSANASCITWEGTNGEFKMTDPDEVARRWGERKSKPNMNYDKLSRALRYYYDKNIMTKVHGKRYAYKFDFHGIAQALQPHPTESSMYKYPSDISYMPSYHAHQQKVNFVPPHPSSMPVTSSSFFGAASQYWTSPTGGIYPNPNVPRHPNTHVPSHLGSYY
The gist of the method:
(§1)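 Human transcription factors carrying a GST fusion were produced in yeast, bound to glutathione beads, tagged with DNA barcodes and pooled together with a tag-only sample. Each pool was held with 200 nmole of a random double-stranded 16-mer DNA library in Tris/NaCl/DTT/glycerol buffer for 30 min at room temperature, then washed, crosslinked in 0.1% formaldehyde, proximity-ligated with BsaI/T4 ligase (1 h, 37 °C), PCR-amplified and sequenced on an Illumina NextSeq500. Binding signal is the read frequency of each hexamer for a given factor divided by its frequency in the tag-only sample.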

A further assay has as its target T2, ELK1 (Homo sapiens, UniProt P19419 1-428).
T2 sequence: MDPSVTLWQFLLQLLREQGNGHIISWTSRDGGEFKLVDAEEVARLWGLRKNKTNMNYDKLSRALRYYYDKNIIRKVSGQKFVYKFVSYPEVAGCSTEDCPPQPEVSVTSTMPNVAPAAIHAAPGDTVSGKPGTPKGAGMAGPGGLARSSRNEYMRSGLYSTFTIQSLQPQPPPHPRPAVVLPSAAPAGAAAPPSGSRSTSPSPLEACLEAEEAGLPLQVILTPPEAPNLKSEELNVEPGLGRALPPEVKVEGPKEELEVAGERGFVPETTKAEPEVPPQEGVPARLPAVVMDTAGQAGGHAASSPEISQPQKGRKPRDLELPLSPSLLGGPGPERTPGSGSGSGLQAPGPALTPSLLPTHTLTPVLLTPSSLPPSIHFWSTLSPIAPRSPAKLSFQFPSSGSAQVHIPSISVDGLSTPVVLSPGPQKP
In outline:
as §1

Another assay deals with ELF1 (Homo sapiens, UniProt P32519 1-619). The gist of the method: as §1
Sequence of ELF1 (P32519 whole entry): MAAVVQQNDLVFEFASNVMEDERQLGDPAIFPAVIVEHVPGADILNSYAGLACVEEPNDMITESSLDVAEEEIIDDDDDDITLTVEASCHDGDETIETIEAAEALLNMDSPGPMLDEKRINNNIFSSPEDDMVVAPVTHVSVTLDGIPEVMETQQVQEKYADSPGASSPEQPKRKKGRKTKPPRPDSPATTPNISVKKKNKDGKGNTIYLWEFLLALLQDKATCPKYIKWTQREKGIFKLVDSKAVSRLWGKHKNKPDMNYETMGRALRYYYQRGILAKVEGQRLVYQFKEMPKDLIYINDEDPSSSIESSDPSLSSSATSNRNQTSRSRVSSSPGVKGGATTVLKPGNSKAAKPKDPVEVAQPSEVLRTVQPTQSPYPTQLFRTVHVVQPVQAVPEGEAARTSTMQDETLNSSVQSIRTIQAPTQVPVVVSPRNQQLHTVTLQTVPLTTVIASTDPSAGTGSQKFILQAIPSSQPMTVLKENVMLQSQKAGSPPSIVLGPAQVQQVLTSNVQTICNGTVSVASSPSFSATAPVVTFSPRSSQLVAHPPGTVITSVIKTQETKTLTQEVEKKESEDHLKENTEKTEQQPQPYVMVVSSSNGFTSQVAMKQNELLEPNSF
For another assay, the target named is SPI1 (Homo sapiens, UniProt P17947 1-270). The gist of the method: as §1
The target of a further assay is SPIB (Homo sapiens, UniProt Q01892 1-262). In outline: as §1
Sequence of SPIB (Q01892 whole entry): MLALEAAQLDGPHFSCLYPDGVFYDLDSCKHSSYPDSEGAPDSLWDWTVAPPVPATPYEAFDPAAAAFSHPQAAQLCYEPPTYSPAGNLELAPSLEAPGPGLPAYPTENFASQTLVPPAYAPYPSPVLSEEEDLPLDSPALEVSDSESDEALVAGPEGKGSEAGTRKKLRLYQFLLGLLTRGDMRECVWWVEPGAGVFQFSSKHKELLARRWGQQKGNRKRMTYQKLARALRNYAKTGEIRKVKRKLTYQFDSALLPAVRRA
The target in the next assay is T3, ELK3 (Homo sapiens, UniProt P41970 1-407).
T3 sequence: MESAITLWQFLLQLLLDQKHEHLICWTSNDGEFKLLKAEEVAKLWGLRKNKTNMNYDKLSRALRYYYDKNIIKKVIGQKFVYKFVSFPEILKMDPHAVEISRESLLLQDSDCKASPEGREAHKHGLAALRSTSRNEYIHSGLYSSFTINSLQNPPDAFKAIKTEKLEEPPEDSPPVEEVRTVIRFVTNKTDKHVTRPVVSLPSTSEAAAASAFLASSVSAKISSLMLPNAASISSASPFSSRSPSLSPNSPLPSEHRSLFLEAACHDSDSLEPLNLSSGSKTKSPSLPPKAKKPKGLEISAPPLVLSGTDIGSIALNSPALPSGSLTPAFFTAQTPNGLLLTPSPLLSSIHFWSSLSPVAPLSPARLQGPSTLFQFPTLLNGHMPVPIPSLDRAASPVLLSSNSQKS
The gist of the method: as §1

A further assay deals with T4, ERG (Homo sapiens, UniProt P11308 1-479).
T4 sequence: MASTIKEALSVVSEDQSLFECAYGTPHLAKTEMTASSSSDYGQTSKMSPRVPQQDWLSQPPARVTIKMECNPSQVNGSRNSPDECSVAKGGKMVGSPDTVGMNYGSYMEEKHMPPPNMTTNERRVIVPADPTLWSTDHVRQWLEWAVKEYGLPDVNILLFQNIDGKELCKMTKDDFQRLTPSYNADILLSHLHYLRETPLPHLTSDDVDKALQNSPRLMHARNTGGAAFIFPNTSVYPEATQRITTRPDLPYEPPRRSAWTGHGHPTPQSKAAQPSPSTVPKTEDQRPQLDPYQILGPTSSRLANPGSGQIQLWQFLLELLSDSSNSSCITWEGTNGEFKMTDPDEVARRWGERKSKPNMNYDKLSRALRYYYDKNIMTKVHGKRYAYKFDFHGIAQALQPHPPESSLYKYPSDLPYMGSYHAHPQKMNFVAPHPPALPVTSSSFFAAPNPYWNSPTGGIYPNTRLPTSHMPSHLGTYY
The gist of the method:
as §1

In the next assay the target is T5, EHF (Homo sapiens, UniProt Q9NZC4 1-300).
T5 sequence: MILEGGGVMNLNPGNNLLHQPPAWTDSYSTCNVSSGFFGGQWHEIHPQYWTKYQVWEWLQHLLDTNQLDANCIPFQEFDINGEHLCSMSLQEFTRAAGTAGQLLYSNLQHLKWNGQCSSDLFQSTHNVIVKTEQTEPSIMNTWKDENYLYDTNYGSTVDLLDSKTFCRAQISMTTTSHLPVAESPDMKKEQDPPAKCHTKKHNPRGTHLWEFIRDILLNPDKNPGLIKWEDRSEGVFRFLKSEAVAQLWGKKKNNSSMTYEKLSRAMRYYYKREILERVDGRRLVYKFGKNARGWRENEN
The gist of the method: as §1

Another assay concerns the target T6, GABPA (Homo sapiens, UniProt Q06546 1-454).
T6 sequence: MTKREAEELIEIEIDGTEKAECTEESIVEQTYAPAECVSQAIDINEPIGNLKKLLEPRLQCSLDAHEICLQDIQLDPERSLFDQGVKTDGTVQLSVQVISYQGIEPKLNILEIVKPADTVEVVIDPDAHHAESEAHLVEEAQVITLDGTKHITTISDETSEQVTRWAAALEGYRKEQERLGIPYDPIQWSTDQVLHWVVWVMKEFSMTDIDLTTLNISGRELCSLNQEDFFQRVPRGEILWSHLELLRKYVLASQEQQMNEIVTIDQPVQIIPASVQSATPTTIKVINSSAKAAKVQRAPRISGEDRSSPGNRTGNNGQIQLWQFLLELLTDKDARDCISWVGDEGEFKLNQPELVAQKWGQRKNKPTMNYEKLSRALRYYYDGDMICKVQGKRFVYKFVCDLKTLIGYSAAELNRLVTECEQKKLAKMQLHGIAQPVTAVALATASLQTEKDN
The gist of the method: as §1

For the sequence TTCCAG, the binding signal in the assay with FLI1 is 1.03 fold enrichment (6-mer frequency, TF over GST control); with ELK1 it was 1.02 fold enrichment (6-mer frequency, TF over GST control); with ELF1, 1.02 fold enrichment (6-mer frequency, TF over GST control); in the assay with SPI1, 1.05 fold enrichment (6-mer frequency, TF over GST control); with SPIB it was 1.1 fold enrichment (6-mer frequency, TF over GST control); with ELK3, 1.07 fold enrichment (6-mer frequency, TF over GST control).

Consider AAATCG, for which the binding signal is 1.03 fold enrichment (6-mer frequency, TF over GST control) in the assay with FLI1; 1.01 fold enrichment (6-mer frequency, TF over GST control) with ELK1; 1.06 fold enrichment (6-mer frequency, TF over GST control) with ERG; 1.03 fold enrichment (6-mer frequency, TF over GST control) with EHF; 1.01 fold enrichment (6-mer frequency, TF over GST control) with SPI1; 1.04 fold enrichment (6-mer frequency, TF over GST control) with SPIB. In addition, the binding signal in the assay with ELK3 is 1.04 fold enrichment (6-mer frequency, TF over GST control).

Consider GCAATG, for which the binding signal is 1.05 fold enrichment (6-mer frequency, TF over GST control) with FLI1; 1.08 fold enrichment (6-mer frequency, TF over GST control) with ELK1; 1.08 fold enrichment (6-mer frequency, TF over GST control) in the assay with ELF1; 1.04 fold enrichment (6-mer frequency, TF over GST control) with EHF; 1.03 fold enrichment (6-mer frequency, TF over GST control) with ELK3.

Regarding TACTGG, the binding signal in the assay with FLI1 is 1.08 fold enrichment (6-mer frequency, TF over GST control); in the assay with GABPA it was 1.19 fold enrichment (6-mer frequency, TF over GST control); with ERG, 1.13 fold enrichment (6-mer frequency, TF over GST control); in the assay with ELF1 it was 1.13 fold enrichment (6-mer frequency, TF over GST control); with SPI1, 1.08 fold enrichment (6-mer frequency, TF over GST control); with SPIB, 1.05 fold enrichment (6-mer frequency, TF over GST control). Also, in the assay with ELK3, the binding signal was 1.07 fold enrichment (6-mer frequency, TF over GST control).

On to CGAAAT, for which the binding signal with FLI1 was 1.05 fold enrichment (6-mer frequency, TF over GST control); in the assay with ERG, 1.02 fold enrichment (6-mer frequency, TF over GST control); with ELF1, 1.01 fold enrichment (6-mer frequency, TF over GST control); with EHF it was 1.07 fold enrichment (6-mer frequency, TF over GST control); in the assay with SPI1 it was 1.09 fold enrichment (6-mer frequency, TF over GST control); with SPIB it was 1.07 fold enrichment (6-mer frequency, TF over GST control).

On to ATCGTT, for which the binding signal with FLI1 is 1.08 fold enrichment (6-mer frequency, TF over GST control); in the assay with GABPA, 1.01 fold enrichment (6-mer frequency, TF over GST control); with ERG it was 1.02 fold enrichment (6-mer frequency, TF over GST control).

For the sequence GAAAAC, the binding signal with FLI1 is 1.04 fold enrichment (6-mer frequency, TF over GST control); with GABPA, 1.05 fold enrichment (6-mer frequency, TF over GST control); in the assay with ERG it was 1.09 fold enrichment (6-mer frequency, TF over GST control); with ELF1 it was 1.06 fold enrichment (6-mer frequency, TF over GST control); with EHF, 1.09 fold enrichment (6-mer frequency, TF over GST control); in the assay with SPI1, 1.07 fold enrichment (6-mer frequency, TF over GST control). Also, the binding signal in the assay with SPIB is 1 fold enrichment (6-mer frequency, TF over GST control).

GTGGCT: the binding signal with FLI1 is 1.23 fold enrichment (6-mer frequency, TF over GST control); in the assay with GABPA, 1.27 fold enrichment (6-mer frequency, TF over GST control); with ERG it was 1.19 fold enrichment (6-mer frequency, TF over GST control); with ELF1, 1.11 fold enrichment (6-mer frequency, TF over GST control); in the assay with EHF, 1.22 fold enrichment (6-mer frequency, TF over GST control); with SPI1, 1.3 fold enrichment (6-mer frequency, TF over GST control). For the same sequence, the binding signal in the assay with SPIB was 1.18 fold enrichment (6-mer frequency, TF over GST control).

As for ACATCG, the binding signal in the assay with FLI1 is 1.03 fold enrichment (6-mer frequency, TF over GST control); in the assay with ELK1 it was 1.01 fold enrichment (6-mer frequency, TF over GST control); with ELF1 it was 1.06 fold enrichment (6-mer frequency, TF over GST control); with EHF it was 1.15 fold enrichment (6-mer frequency, TF over GST control); with SPI1, 1.03 fold enrichment (6-mer frequency, TF over GST control); with SPIB, 1.1 fold enrichment (6-mer frequency, TF over GST control). The binding signal with ELK3 was 1.09 fold enrichment (6-mer frequency, TF over GST control).
